In PubChem BioAssay AID720728 (Molecular Libraries Program, Specialized Chemistry Center, …, 2013):
Activity calls are given as the source filed them. How the calls were made is not given here.

Experiment: mitochondrial permeability transition pore blockers, isolated mitochondria – biochemical, dry powder samples, uHTS hits, dose response (AID 720728)
Conditions: calcium retention capacity

CRC/CRC0 ratio at 50 uM (fold over control, higher = inhibition), active:
C=CCNCCOc1ccc(C(C)(C)c2ccccc2)cc1 1.95 fold
CCN(CC)CCCN=Cc1c(O)n(Cc2ccccc2)c(=O)c2ccccc12 1.3 fold
COc1ccc(Cl)cc1C(=O)Nc1ccc(CN2CCCCC2)cc1 2.57 fold
O=C(CC1NCCc2ccccc21)Nc1ccc(Cl)cc1 (stereo not given) 1.65 fold
N=c1sccn1CC(=O)Nc1cccc(Oc2ccccc2)c1 1.91 fold
Cc1cc(C)c2nc(N(CCCN(C)C)C(=O)c3ccc(S(=O)(=O)N4CCCCCC4)cc3)sc2c1 1.57 fold
C=CCNCCOCCOc1ccc(Cl)cc1C(C)(C)C 1.81 fold
Cc1cc(C)c2nc(N(CCCN(C)C)C(=O)C3=COCCO3)sc2c1 1.4 fold
CNCCCC12CCC(c3ccccc31)c1ccccc12 1.82 fold
CCOC(=O)N1CCN(S(=O)(=O)c2ccc(C(=O)N(CCCN(C)C)c3nc4c(C)c(C)ccc4s3)cc2)CC1 1.51 fold
COc1ccc(-n2cc(CNC3CCN(C)CC3)c(-c3cccc(F)c3)n2)cc1 1.5 fold
COc1ccc(C)c2sc(N(CCCN(C)C)C(=O)CS(=O)(=O)c3ccc(F)cc3)nc12 1.4 fold
CCN(CC)c1ccc(NC(=O)c2cc(Cl)ccc2OC)cc1 0.622 fold
N#Cc1c(NCCN)nc(-c2ccco2)c2c1CCCC2 1.81 fold
Cc1ccc2nc(N(CCN(C)C)C(=O)/C=C/c3cccs3)sc2c1 1.28 fold
